The results in this text go back to PubChem BioAssay AID743060 (The Scripps Research Institute Molecular Screening Center, 2013).

Structures are written as SMILES.

This assay in a line: T. brucei methionyl-tRNA synthetase enzyme inhibition – biochemical, radioactivity, round 1, late-stage follow-up (AID 743060). The following applies: purified enzyme, radiolabel aminoacylation, scintillation, 2 h; at 1 µM; stronger effect = higher value.
As to `Cc1cccc2[nH]c(C3CCCN(C(=O)c4cccc5cccnc45)C3)nc12` (centres undefined), the inhibition was -3.03%.
With `Cc1ccc(CNC(=O)CSc2nnc3c(n2)[nH]c2ccc(C)cc23)cc1`, the inhibition was 76.3%.
The result for `Cc1cc2cc(C(=O)N3CCCC(c4nc5ccccc5[nH]4)C3)ccc2o1` (centres undefined) reads 20.3%; that for `CCCCCCCCCC1NC(C(=O)O)Cc2c1[nH]c1ccccc21` (centres undefined), 64.7%; that for `CC(C)(C)[C@@H]1C=C(C(=O)NCc2nc3ccccc3[nH]2)O[C@H](OCc2ccc(CO)cc2)C1`, 30.8%.
The result for `O=C(NCc1nc2ccccc2[nH]1)C1=C[C@H](c2ccc3c(c2)OCO3)C[C@H](OCCCCO)O1` reads 5.68%; that for `COc1ccccc1NS(=O)(=O)c1cccc(NC(=O)Nc2ccccc2)c1`, 57%; that for `Cc1cccc(C(=O)NCCc2nc3ccccc3n2CCOc2ccccc2)c1`, 1.66%.
In the case of `Oc1c(Cl)cc(Cl)cc1CNc1nc2ccccc2[nH]1` it was 88.3%; in that of `O=C1CC(SCc2nc3ccccc3[nH]2)C(=O)N1c1cccc(Cl)c1` (centres undefined), 19.7%; in that of `Cc1cccc2[nH]c(CCN(C)C(=O)c3cccc(C4CCNC4)c3)nc12` (centres undefined), -7.8%.
Turning to `Cn1c(CCNC(=O)c2ccc(Cl)cc2)nc2ccccc21`, the inhibition is 10.9%.
The result for `O=C(Cn1cc(C(=O)COc2ccccc2)c2ccccc21)Nc1cccc(C(F)(F)F)c1` reads -5.73%; that for `CCO[C@@H]1OC(C(=O)NCc2nc3ccccc3[nH]2)=C[C@H](c2ccc(Br)cc2)[C@H]1CCCO`, 6.72%.
The result for `O=C(CSC1CC(=O)N(c2cccc(Cl)c2)C1=O)Nc1ccc(Br)cc1` (centres undefined) reads 23.7%.
In the case of `Cc1ccc2[nH]c3nc(SCC(=O)Nc4ccc(C(F)(F)F)cc4)nnc3c2c1` it was 21.3%; in that of `CCO[C@H]1OC(C(=O)NCc2nc3ccccc3[nH]2)=C[C@@H](c2ccc(Br)cc2)[C@@H]1CCCO`, 0.88%; in that of `CC(=O)c1ccc(N2CCN(C(=O)CCCn3c(=O)[nH]c4ccc(Br)cc4c3=O)CC2)cc1`, 68.1%.
`O=C(NNC(=O)c1cc(-c2ccc(Cl)c(Cl)c2)nc2ccccc12)Nc1ccccc1`: the inhibition worked out at 59.7%.
In the case of `O=C(CN1CCSC1=NCc1ccccc1)c1ccc(Cl)c(Cl)c1`, the inhibition is -1.95%.
The result for `CC1Cc2ccccc2N1C(=O)Cn1cc(C(=O)C(=O)N2CCOCC2)c2ccccc21` (centres undefined) reads -6.83%; that for `O=C(NCCc1nc2ccccc2[nH]1)c1ccc(Cl)cc1`, 20.1%.
In the case of `O=C(CSc1nnc2c(n1)[nH]c1ccc(Br)cc12)NCc1ccccc1` it was 79.8%; in that of `O=C(Cn1cc(C(=O)C2CC2)c2ccccc21)Nc1cccc(C(F)(F)F)c1`, 3.65%.
For `COc1ccccc1NC(=O)Cn1cc(C(=O)C(=O)N2CCOCC2)c2ccccc21`, the inhibition is -14.4%.
With `CC(C)OCCCN1CC(=O)N2C(c3cccc([N+](=O)[O-])c3)c3[nH]c4ccccc4c3C[C@H]2C1=O` (some centres undefined), the inhibition came out at 50%.
On to `Cc1ccc(C(=O)NCCc2nc3ccccc3[nH]2)cc1[N+](=O)[O-]`, for which the inhibition was 35.7%.
For the molecule `COc1ccccc1NC(=O)CSc1nnc2c(n1)[nH]c1ccc(C)cc12`, the inhibition was determined as 19.1%.
In the case of `CC(=O)N(CCc1ccccc1)C1CC(=O)N(c2ccc(Cl)cc2)C1=O` (centres undefined) it was -16.2%.
In the case of `O=C(CC=NOCc1ccc([N+](=O)[O-])cc1)Nc1ccc(Br)cc1` it was 32.2%; in that of `Brc1cnc2nc(SCc3nc4ccccc4[nH]3)[nH]c2c1`, 23.7%.
In the case of `CCc1ccc2c(c1)c1nnc(SCC(=O)Nc3ccc4c(c3)OCO4)nc1n2C` it was -1.63%.
As to `O=C(C[C@H]1C(=O)N(Cc2ccccc2)C[C@@H]1c1ccc(Br)cc1)Nc1ccc(Br)cc1`, the inhibition is 55.7%.
Turning to `O=C(C(=O)N1CCOCC1)c1cn(CC(=O)N2CCCc3ccccc32)c2ccccc12`, the inhibition is -6%.

In general, inhibition refers to the relative decrease from the control value, in per cent.
